AMPAR-TARP mod = modulators of AMPA receptor GluA2-stargazin complexes; O88602+P19491; HEK293 GluA2+stargazin, membrane potential dye (FDSS), glutamate EC50; hits were called plate by plate, in both directions; calls only at 30 µM; 3.5% of 40,000 active;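 active = any of four per-well response measures lying three or more SD from its plate-wide compound average, in either direction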
GIRK2 act = Activates human GIRK2-containing potassium channels; P48051; HEK293 GIRK2/NPY4 cells, thallium flux fluorescence; activation (% efficacy), % for hits at 37.5 µM; 34,000 tested, under 10 active; AID 1259324;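 active = primary screen hit, no activity in plain HEK293 cells, and in GIRK2-only cells above 5% efficacy rising with concentration; inactive = the rest, including fluorescent compounds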;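 note: efficacy is normalized control-subtracted fluorescence 15 s after thallium addition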
An asterisk follows results filed as active; i = inactive; / = no result given; + = active, no number; ! = repeats disagree. This is one part of a sample in which hits are shown more often than they occur.

SMILES	AMPAR-TARP mod	GIRK2 act
Cc1cc(NC(=O)C(=O)NCC(c2ccccc2)N(C)C)c2ccccc2n1 (stereo not given)	i	i
CCOC(=O)C(C)Sc1nnc(N2CCN(c3ccc(F)cc3)CC2)s1 (stereo not given)	i	i
CCC(=O)Nc1ccc(S(=O)(=O)NCC(O)c2cccn2C)c(C)c1 (stereo not given)	i	i
CC(O)(CNC(=O)COc1ccc2ccccc2c1)c1ccccc1 (stereo not given)	i	i
O=C(CCCCn1c(=O)c2ccccc2n(CC(=O)NC2CCCCC2)c1=O)NC1CCCCC1	+	i
NC(=O)c1ccccc1NC(=O)Cc1csc(NC(=O)c2ccc(=O)[nH]c2)n1	i	i
Cc1cc(N2CCN(CC#N)CC2)n2nc(C(F)(F)F)c(-c3ccccc3)c2n1	i	i
CCCCNC(=O)/C(C#N)=C/N1CCN(c2cccc(Cl)c2)CC1	i	i
CSc1ccccc1NC(=O)C(=O)NCC1CCN(c2ccccn2)CC1	i	i
CC(=O)N1CCc2c(sc3nc(SCc4cccc([N+](=O)[O-])c4)n(Cc4ccco4)c(=O)c23)C1	+	i
Cc1ccc(S(=O)(=O)N(CC(O)CN2CCOCC2)c2ccc(F)cc2)cc1 (stereo not given)	i	i
CCC(=O)OCCN1C(=O)c2cccc3c(N4CCCCC4)ccc(c23)C1=O	+	/
COc1ccccc1NC(=O)N1CCC(CNC(=O)c2cnc3ccccc3n2)CC1	i	i
O=C(NCC1COC2(CCCCC2)O1)c1ccc(F)cc1 (stereo not given)	i	i
COc1ccc(NC(=O)CSc2ccc(NC(=O)c3ccco3)nn2)cc1OC	+	i
CCOc1ccccc1-c1noc(C2CCN(S(=O)(=O)c3cccs3)CC2)n1	i	i
Cc1ccc(S(=O)(=O)c2c(C)nn(C(C)(C)C)c2OC(=O)c2ccccc2C)cc1	i	/
OCCCc1nc2ccccc2n1Cc1ccc(F)cc1	i	/
COc1cccc(C(=O)Nc2ccc3c(c2)N(C(=O)c2ccco2)CC3)c1OC	i	i
COc1ccc(S(=O)(=O)N2CCCc3cc(NC(C)=O)ccc32)cc1	i	/
COc1cccc(NC(=O)Cn2cccc(-c3nc(-c4ccc(Br)cc4)no3)c2=O)c1	+	i
C=CCn1c(=O)c2c(nc3n(-c4cc(OC)ccc4OC)c(-c4ccccc4)cn23)n(C)c1=O	i	i
COc1ccc(-c2nc(SC(CC(=O)NCCc3ccccc3)c3ccc(OC)cc3)n[nH]2)cc1 (stereo not given)	+	/
COc1ccc(Br)cc1C1SCCN1S(=O)(=O)c1cccc(C)c1 (stereo not given)	+	/
Cc1ccccc1NC(=O)NC1CCCC(O)C1 (stereo not given)	i	i
SMILES	AMPAR-TARP mod	GIRK2 act
CC(=O)N1CCc2c(sc(NC(=O)CCCS(=O)(=O)c3ccc(C)cc3)c2C(N)=O)C1	i	i
COc1cccc2sc(N(Cc3ccccn3)C(=O)c3cc(C)nn3C)nc12	i	i
O=c1c2ccccc2nc(SCc2nc(-c3ccc(Cl)cc3)no2)n1Cc1ccco1	i	/
CCC(C)NC(=O)c1snc(C(=O)NC(C)C)c1N (stereo not given)	i	i
COc1ccc(OC)c(NC(=O)C(=O)NCC(c2cccs2)N(C)C)c1 (stereo not given)	i	i
COc1ccc(C(CNC(=O)C2CCCCC2)N2CCOCC2)cc1 (stereo not given)	+	/
O=C(NCC1CCN(C(=O)COc2ccccc2)CC1)Nc1cccc(C(F)(F)F)c1	+	i
CCN(CC)C(=O)CSc1ccnc2c1c(=O)n(C)c(=O)n2C	i	i
CCCCN(CC)C(=O)C(=O)c1c[nH]c2ccccc12	i	/
Cc1nnsc1C(=O)N1CCN(c2ccc(-c3ccccn3)nn2)CC1	i	i
Cc1cc(NC(=O)CC(C)C)n(-c2nc(-c3cccs3)cs2)n1	i	i
COc1ccc(OC)c(Nc2nc(CC(=O)NCCc3c[nH]c4ccccc34)cs2)c1	i	i
CN(C)C(CNC(=O)c1ccc(Br)o1)c1ccco1 (stereo not given)	i	i
COc1ccc(-c2nnc3ccc(OCCNC(=O)NCc4ccccc4)nn23)cc1	+	i
COc1cc(/C=C/C(=O)N2CCC(C)CC2)ccc1OCc1ccccc1	+!	i
O=C(Nc1ccc2ncsc2c1)c1ccc(S(=O)(=O)N2CCOCC2)cc1	i	i
Cc1cc(C(=O)N2CCC3(CC2)OCCN3S(=O)(=O)c2cccs2)c(C)o1	+	i
CNC(=O)C(=O)NCC1COC2(CCCC2)O1 (stereo not given)	i	i
Cc1cc(S(=O)(=O)N2CCN(CCO)CC2)ccc1Cl	i	i
NC(=O)CSc1nc(-c2ccccc2)c(NC(=O)c2ccco2)s1	i	i
COC(=O)C1=C(CS(=O)(=O)c2ccccc2)NC(=O)NC1c1ccc(OC)c(OC)c1 (stereo not given)	+	/
COc1ccc(S(=O)(=O)NCc2ccccc2)cc1N(C)S(=O)(=O)c1ccc(Cl)cc1	+	/
CCc1cccc2sc(N3CCN(C(=O)Cc4ccc(S(=O)(=O)CC)cc4)CC3)nc12	+	/
Cc1noc(CNC(=O)CCCc2ccccc2)n1	/	i
COc1cc(/C=C/C(=O)c2ccc(O)cc2)cc(OC)c1OC	i	/
SMILES	AMPAR-TARP mod	GIRK2 act
O=C(Cc1ccccc1)NCCOc1ccc(-c2ccco2)nn1	i	i
O=[N+]([O-])c1ccccc1S(=O)(=O)NCC1COC2(CCCCC2)O1 (stereo not given)	i	i
COc1cc(S(=O)(=O)Nc2ccc(-c3cn4cccc(C)c4n3)cc2)c(OC)cc1C	+	/
Cc1ccsc1-c1nnc(CC(=O)NCc2ccccc2F)o1	/	i
COc1ccc(OC)c(-c2ccc(=O)n(CCNC(=O)Nc3ccccc3)n2)c1	i	i
O=C(Cc1ccccc1)NCCn1ncc2c(N3CCOCC3)ncnc21	i	i
O=C(Oc1ccccc1OC(=O)N1CCOCC1)N1CCOCC1	+	/
COc1ccc(Cc2nnc(N(C)c3ccccc3)[nH]c2=O)cc1	i	i
NC(=O)c1ccc(NC(=O)CCc2csc(NS(=O)(=O)c3ccccc3)n2)cc1	+	i
CCn1nnc2c(=O)n(CC(=O)Nc3ccc(OC)cc3)cnc21	i	i
O=C(c1ccc2nsnc2c1)N1CCN(C(=O)c2cnn3ccccc23)CC1	i	i
CSc1ccccc1CN1CCC(CNC(=O)c2cccc(N(C)C)c2)CC1	i	i
CC(C(=O)Nc1cc(Cl)ccc1O)N1C(=O)c2ccccc2S1(=O)=O (stereo not given)	+	i
CC1=C(C(=O)Nc2ccccc2)C(c2ccc(C(F)(F)F)cc2)n2ncnc2N1 (stereo not given)	i	i
CSc1cccc(NC(=O)C(=O)NCC2CCN(c3cnccn3)CC2)c1	i	i
CC1(C)CC(=O)C2=C(C1)Nc1[nH]c(=O)[nH]c(=O)c1C2c1ccc(Cl)cc1Cl (stereo not given)	i	/
Cc1ccc(NC(=O)c2ccc(=O)n(CC(=O)Nc3cccc(C(F)(F)F)c3)n2)cc1	i	i
O=C(C1COCC(=O)N1Cc1ccccc1)N1CCN(c2ccc(F)cc2)CC1 (stereo not given)	i	i
Cc1cc(C)c(C)c(Cn2c(CCCO)nc3ccccc32)c1C	+	i
O=C(c1ccc(Cl)cc1)N1CCN(S(=O)(=O)c2cc3c4c(c2)CCC(=O)N4CCC3)CC1	i	/
COCCn1c(=O)c2c(nc3n2CC(C)CN3c2cc(C)ccc2OC)n(C)c1=O (stereo not given)	i	/

From PubChem BioAssay
